24 molecules from PubChem BioAssay AID602409 (Sanford-Burnham Center for Chemical Genomics, 2012) can be followed below.

Some of the results follow. Active and inactive are the calls of the source.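 How the source made its calls: active means mean inhibition over four retests above 40%; inactive means the rest.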

In the assay the target is C-X-C chemokine receptor type 6 (Homo sapiens) (UniProt O00574). The experiment in a line: CXCR6 receptor antagonists, confirmation, cell-based, single concentration, beta-arrestin, luminescence (AID 602409).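 Further: receptor stimulated with 10 nM CXCL16 agonist; beta-galactosidase fragment complementation upon beta-arrestin recruitment to receptor; plate controls were CXCL16 plus DMSO for no effect and DMSO without CXCL16 for full effect.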 The following applies: CHO-K1 CXCR6 PathHunter beta-arrestin, at 20 µM, hits give high values.
Chain of C-X-C chemokine receptor type 6 (Homo sapiens) (O00574 whole entry, looked up, the tested form may be a part): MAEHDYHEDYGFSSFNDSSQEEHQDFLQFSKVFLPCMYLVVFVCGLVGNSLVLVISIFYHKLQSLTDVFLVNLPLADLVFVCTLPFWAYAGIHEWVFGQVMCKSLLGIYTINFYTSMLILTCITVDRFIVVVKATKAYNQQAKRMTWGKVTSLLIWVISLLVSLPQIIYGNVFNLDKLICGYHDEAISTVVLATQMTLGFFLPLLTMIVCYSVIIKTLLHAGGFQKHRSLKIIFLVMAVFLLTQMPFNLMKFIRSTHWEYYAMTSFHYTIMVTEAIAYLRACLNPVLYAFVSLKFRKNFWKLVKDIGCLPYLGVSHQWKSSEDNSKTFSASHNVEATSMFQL
The inhibition is the relative decrease from the control value, in per cent. With `Cc1c(C(=O)NCCN(C)C)oc2ccc(S(=O)(=O)N3CCCC3)cc12`, the inhibition was 10.1% (inactive).

For `O=C1C=CC(=O)N1c1ccc(N2CCCCC2)cc1`, the inhibition was 63.5% (active).

Take `CCCCCCCCCCOC(=O)C[N+](C)(C)CC1CCCCC1O` (centres undefined): the inhibition is 14.4% (inactive).

For `CC(C)N=C1CCCC1C(=S)SSC(=S)C1CCCC1=NC(C)C` (centres undefined), the inhibition was 94.9% (active).

With `O=[N+]([O-])/C=C/c1ccc2c(ccn2Cc2ccccc2)c1`, the inhibition was 76.2% (active).

Regarding `O=C(CSc1cccc2cccnc12)N/N=C/c1cccnc1`, the inhibition was 67.2% (active).

Consider `O=C(C1CC(=O)N(C2CCCCC2)C1)N1CCN(c2ccccc2)CC1` (centres undefined), for which the inhibition is 3.17% (inactive).

With `CCCCCCCCCCOC(=O)Cn1c(COc2cccc(OC)c2)[n+](C)c2ccccc21`, the inhibition was 4% (inactive).

For the molecule `Cc1cc(C)nc(S/C=C/C(=O)c2ccccc2)n1`, the inhibition is 41.5% (active).

Turning to `O=C(Nc1ccccc1)c1nnsc1S(=O)(=O)c1ccc(Cl)cc1`, the inhibition was 19.7% (inactive).

As to `C/C(=N\NC(=O)Cc1ccc(Cl)cc1)c1ccccn1`, the inhibition is 104% (active).

As to `CCOCCCN1C(=O)C2C(C(=O)Nc3ccc(OCC)cc3)C3C=CC2(O3)C1C(=O)NC1CCCCC1` (centres undefined), the inhibition was -4.97% (inactive).

With `COC(=O)/C=C\C(=O)Nc1cccc([N+](=O)[O-])c1`, the inhibition was 45.6% (active).

`Cc1cc(C(=O)NCCCc2ccccc2)no1`: the inhibition was 9.46% (inactive).

In the case of `COCCCNC(=S)NC(=O)c1ccc([N+](=O)[O-])cc1`, the inhibition was 19.8% (inactive).

As for `COc1ccc(-c2csc(Cc3nc(O)cs3)n2)cc1`, the inhibition is 77% (active).

Regarding `COc1cccc2sc(N(CCCN(C)C)C(=O)CCS(=O)(=O)c3ccccc3)nc12`, the inhibition is 81% (active).

On to `CCC(=O)OCCNc1nc(-c2ccccc2)nc2ccccc12`, for which the inhibition was 11.6% (inactive).

For `CC(=O)/C(=N\Nc1ccc(Cl)cc1Cl)Sc1cccc2cccnc12`, the inhibition was 81% (active).

For `CC(=O)Nc1cc(-c2ccc(N3CCN(C)CC3)cc2)cn2c(-c3ccc(F)cc3)cnc12`, the inhibition was 31.3% (inactive).

Turning to `CCCCNC(=S)N/N=C1\CCCCc2ccccc21`, the inhibition was 24.7% (inactive).

Take `Cc1ccc(-n2[nH]c(C)c(/C=N/N3C(=O)c4cccc5cccc(c45)C3=O)c2=O)cc1`: the inhibition is 60.2% (active).

Take `O=C(Nc1ccccc1Cl)/C(Cl)=C(\Cl)S(=O)c1ccccc1` (centres undefined): the inhibition is 81% (active).

Turning to `CCN(CC)CCn1c(N)c(S(=O)(=O)c2ccccc2)c2nc3ccccc3nc21`, the inhibition is 55% (active).
